# Reference: paper PMC10812921, “Transcriptional Coactivator BOB1 (OBF1, OCA-B) Modulates the Specificity of DNA Recognition by the POU-Domain Factors OCT1 and OCT2 in a Monomeric Configuration”
# What was measured:
# POU1 (OCT1 POU domain) = POU1 (OCT1 POU domain) (human, UniProt P14859 260-458); experiment: EMSA-SELEX-seq; no BOB1; 20 mM Tris-HCl pH 7.6, 140 mM NaCl, 10% glycerol, 0.5 mM EDTA, 0.05% Triton X-100, 0.1 mg/mL BSA, 0.1 mg/mL poly(dI-dC), 5 mM DTT, room temperature, 20 min; high values mean tight binding; details: protein: recombinant; dsDNA, one strand shown
# Procedure, shortened: (§1)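 With or without 28 ng coactivator protein, 30 ng of tagged POU-domain protein was combined with 300 ng of a PCR-amplified double-stranded random 35-nt library in 20 μL Tris–HCl pH 7.6 binding buffer for 20 min at RT. The protein came from E. coli BL21 and had been purified under denaturing conditions and renatured. Four rounds of cutting complex bands from native 6% PAGE, elution and PCR amplification preceded Illumina sequencing. The binding preference figure is the percentage of sequenced 8-mers matching a motif pattern.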
# POU2 (OCT2 POU domain) = molecular target: T1, POU2 (OCT2 POU domain) (human, UniProt P09086 175-386); experiment: as above; details: protein: recombinant; dsDNA, one strand shown
# T1 sequence: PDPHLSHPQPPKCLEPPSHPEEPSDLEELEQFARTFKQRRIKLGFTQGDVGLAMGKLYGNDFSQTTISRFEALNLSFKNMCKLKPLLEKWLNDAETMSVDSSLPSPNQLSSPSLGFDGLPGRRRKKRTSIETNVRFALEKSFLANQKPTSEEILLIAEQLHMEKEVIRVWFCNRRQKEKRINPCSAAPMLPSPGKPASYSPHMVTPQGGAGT
# Procedure, shortened: as §1
# [1] = molecular target: POU1 (OCT1 POU domain);BOB1 (OBF1, OCA-B) (human;human, UniProt P14859;Q16633 260-458;1-256, |); experiment: EMSA-SELEX-seq; with BOB1 (ternary complex band); 20 mM Tris-HCl pH 7.6, 140 mM NaCl, 10% glycerol, 0.5 mM EDTA, 0.05% Triton X-100, 0.1 mg/mL BSA, 0.1 mg/mL poly(dI-dC), 5 mM DTT, room temperature, 20 min; high values mean tight binding; details: protein: recombinant;recombinant; copies: 1;1; dsDNA, one strand shown
# Procedure, shortened: as §1
# [2] = molecular target: T2, POU2 (OCT2 POU domain);BOB1 (OBF1, OCA-B) (human;human, UniProt P09086;Q16633 175-386;1-256, |); experiment: as above; details: protein: recombinant;recombinant; copies: 1;1; dsDNA, one strand shown
# T2 sequence 1: T1 sequence
# T2 sequence 2: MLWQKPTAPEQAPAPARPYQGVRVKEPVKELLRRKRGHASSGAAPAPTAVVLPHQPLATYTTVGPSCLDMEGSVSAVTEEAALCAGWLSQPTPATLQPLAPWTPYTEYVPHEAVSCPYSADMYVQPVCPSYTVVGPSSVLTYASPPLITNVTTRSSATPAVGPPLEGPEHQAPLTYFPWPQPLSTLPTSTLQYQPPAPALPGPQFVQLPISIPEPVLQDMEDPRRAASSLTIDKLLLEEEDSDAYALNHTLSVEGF
# Procedure, shortened: as §1
# Sequence of POU1 (OCT1 POU domain) (P14859 260-458): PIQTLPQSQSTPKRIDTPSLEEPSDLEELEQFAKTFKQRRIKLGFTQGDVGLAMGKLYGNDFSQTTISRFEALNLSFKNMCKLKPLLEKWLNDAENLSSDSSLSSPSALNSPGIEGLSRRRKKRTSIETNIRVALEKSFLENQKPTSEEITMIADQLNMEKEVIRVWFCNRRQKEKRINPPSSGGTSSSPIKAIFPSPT
Sequence,binding signal (POU1 (OCT1 POU domain)),binding signal (POU2 (OCT2 POU domain)),binding signal [1],binding signal [2]
AGATAAAT,0.0892 % of ANNNNAAN 8-mers,0.0886 % of ANNNNAAN 8-mers,0.0617 % of ANNNNAAN 8-mers,0.0627 % of ANNNNAAN 8-mers
AATCCAAG,0.0324 % of ANNNNAAN 8-mers,0.0339 % of ANNNNAAN 8-mers,0.0425 % of ANNNNAAN 8-mers,0.0371 % of ANNNNAAN 8-mers
ACTGAAAG,0.0172 % of ANNNNAAN 8-mers,0.0196 % of ANNNNAAN 8-mers,0.0273 % of ANNNNAAN 8-mers,0.0231 % of ANNNNAAN 8-mers
ACCCCAAA,0.0198 % of ANNNNAAN 8-mers,0.0104 % of ANNNNAAN 8-mers,0.0109 % of ANNNNAAN 8-mers,0.0124 % of ANNNNAAN 8-mers
ACATTAAA,0.104 % of ANNNNAAN 8-mers,0.125 % of ANNNNAAN 8-mers,0.0624 % of ANNNNAAN 8-mers,0.0611 % of ANNNNAAN 8-mers
AATAAAAA,0.137 % of ANNNNAAN 8-mers,0.132 % of ANNNNAAN 8-mers,0.125 % of ANNNNAAN 8-mers,0.0958 % of ANNNNAAN 8-mers
ATTTGAAT,1.84 % of ANNNNAAN 8-mers,1.5 % of ANNNNAAN 8-mers,1.92 % of ANNNNAAN 8-mers,2.32 % of ANNNNAAN 8-mers
ACCTAAAA,0.021 % of ANNNNAAN 8-mers,0.0311 % of ANNNNAAN 8-mers,0.0254 % of ANNNNAAN 8-mers,0.0157 % of ANNNNAAN 8-mers
ATGATAAG,0.0843 % of ANNNNAAN 8-mers,0.0984 % of ANNNNAAN 8-mers,0.0714 % of ANNNNAAN 8-mers,0.0768 % of ANNNNAAN 8-mers
AATTTAAT,0.306 % of ANNNNAAN 8-mers,0.333 % of ANNNNAAN 8-mers,0.182 % of ANNNNAAN 8-mers,0.162 % of ANNNNAAN 8-mers
ATTTCAAC,0.0416 % of ANNNNAAN 8-mers,0.0414 % of ANNNNAAN 8-mers,0.041 % of ANNNNAAN 8-mers,0.0429 % of ANNNNAAN 8-mers
ACAAAAAC,0.0488 % of ANNNNAAN 8-mers,0.0397 % of ANNNNAAN 8-mers,0.0706 % of ANNNNAAN 8-mers,0.0405 % of ANNNNAAN 8-mers
AAGTTAAA,0.0858 % of ANNNNAAN 8-mers,0.0857 % of ANNNNAAN 8-mers,0.0901 % of ANNNNAAN 8-mers,0.071 % of ANNNNAAN 8-mers
AGGGTAAC,0.0339 % of ANNNNAAN 8-mers,0.0328 % of ANNNNAAN 8-mers,0.0343 % of ANNNNAAN 8-mers,0.0322 % of ANNNNAAN 8-mers
AGAACAAC,0.0153 % of ANNNNAAN 8-mers,0.0132 % of ANNNNAAN 8-mers,0.0125 % of ANNNNAAN 8-mers,0.0239 % of ANNNNAAN 8-mers
ATCCTAAT,0.0614 % of ANNNNAAN 8-mers,0.0944 % of ANNNNAAN 8-mers,0.0499 % of ANNNNAAN 8-mers,0.0693 % of ANNNNAAN 8-mers
AGATCAAA,0.0393 % of ANNNNAAN 8-mers,0.0483 % of ANNNNAAN 8-mers,0.0414 % of ANNNNAAN 8-mers,0.0355 % of ANNNNAAN 8-mers
ATAATAAA,0.194 % of ANNNNAAN 8-mers,0.251 % of ANNNNAAN 8-mers,0.117 % of ANNNNAAN 8-mers,0.0999 % of ANNNNAAN 8-mers
ATCAGAAC,0.0214 % of ANNNNAAN 8-mers,0.0242 % of ANNNNAAN 8-mers,0.0238 % of ANNNNAAN 8-mers,0.0371 % of ANNNNAAN 8-mers
ACACGAAC,0.0114 % of ANNNNAAN 8-mers,0.0167 % of ANNNNAAN 8-mers,0.0121 % of ANNNNAAN 8-mers,0.0124 % of ANNNNAAN 8-mers
ACGCGAAG,0.0172 % of ANNNNAAN 8-mers,0.0121 % of ANNNNAAN 8-mers,0.0168 % of ANNNNAAN 8-mers,0.0239 % of ANNNNAAN 8-mers
ACACGAAG,0.0206 % of ANNNNAAN 8-mers,0.0196 % of ANNNNAAN 8-mers,0.0176 % of ANNNNAAN 8-mers,0.0157 % of ANNNNAAN 8-mers
ACGATAAT,0.0896 % of ANNNNAAN 8-mers,0.123 % of ANNNNAAN 8-mers,0.0535 % of ANNNNAAN 8-mers,0.085 % of ANNNNAAN 8-mers
